High-throughput results deposited in PubChem BioAssay by The Scripps Research Institute Molecular Screening Center.
An excerpt weighted towards active compounds, which were near 2.4% of everything screened.
CHRM1 PAM: potentiates human M1 receptor response to acetylcholine | P11229 | CHO-K1 hM1, Fluo-8 calcium fluorescence, ACh EC20; 0% = ACh EC20, 100% = maximal ACh | activation, % at 3 µM | hit rate 0.088% among 360,000 | AID 588819; in the data active = activation above about 19%, passing the limit was not always enough
Target sequence (P11229 whole entry, looked up): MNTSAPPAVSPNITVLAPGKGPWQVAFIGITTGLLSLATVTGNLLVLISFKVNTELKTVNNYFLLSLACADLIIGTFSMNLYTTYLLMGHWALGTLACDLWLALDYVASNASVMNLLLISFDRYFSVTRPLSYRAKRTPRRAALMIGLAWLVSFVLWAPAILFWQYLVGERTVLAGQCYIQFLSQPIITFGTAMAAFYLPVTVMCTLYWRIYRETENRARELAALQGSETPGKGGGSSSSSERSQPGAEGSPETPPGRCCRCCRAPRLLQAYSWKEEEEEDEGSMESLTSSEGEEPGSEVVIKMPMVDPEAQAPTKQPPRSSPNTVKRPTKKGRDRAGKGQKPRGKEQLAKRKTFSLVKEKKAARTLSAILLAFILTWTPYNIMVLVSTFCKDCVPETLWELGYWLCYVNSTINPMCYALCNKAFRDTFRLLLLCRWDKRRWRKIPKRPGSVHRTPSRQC
CHO-K1 Ca antag: M1 antagonist counterscreen hit in parental CHO-K1 cells | ATP-induced calcium, Fluo-8 fluorescence | inhibition, % at 3 µM | AID 602250 | hit rate 0.6% among 360,000;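 active = inhibition above a per-plate cutoff, the plate's mean sample inhibition plus 3 SD, cut at about 24% in these data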;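 note: 0% = DMSO plus EC80 ATP and 100% = DMSO alone without ATP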
CHO-K1 Ca PAM: nonselective activator or artifact in parental CHO-K1 calcium assay | ATP EC20, Fluo-8 calcium fluorescence; 0% at ATP EC20, 100% at ATP max | activation, % at 3 µM | hit rate 0.02% among 360,000 | AID 602247;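 active = activation above the run cutoff, the mean activation of all test compounds plus 3 SD, cut at about 40% in these data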;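 note: peak over basal fluorescence ratio in a 140 s read after ATP addition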
CHRM1 agonist: human M1 muscarinic receptor agonism | P11229 | CHO-K1 hM1, Fluo-8 calcium fluorescence, agonist mode; 0% DMSO, 100% acetylcholine EC100 | activation, % at 3 µM | hit rate 0.33% among 360,000 | AID 588814;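 active = activation above the run's mean compound activation plus 3 SD, cut at about 16% in these data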;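 note: peak over basal fluorescence ratio within a 140 s kinetic read after compound addition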
CHRM1 antagonist: antagonists of human M1 muscarinic receptor; P11229; CHO-K1 hM1, Fluo-8 calcium fluorescence, ACh EC80 antagonist; inhibition, % at 3 µM; hit rate 1.3% among 360,000; AID 588852;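 active = percent inhibition above its own plate's cutoff, namely the mean of that plate's compound wells plus 3 SD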;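 note: peak over basal fluorescence ratio during 140 s after agonist addition; 0% = ACh EC80 plus DMSO and 100% = DMSO alone without agonist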
M1 ag parental: counter-screen for M1 agonists: effect in parental CHO-K1 cells; Fluo-8 calcium fluorescence; scaled to maximal ATP response, vehicle zero; activation, % at 3 µM; hit rate 0.48% among 360,000; AID 602248; in the data active = activation above about 15%;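 note: untransfected CHO-K1 host cells lacking M1 receptor as counterscreen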
* = called active by the depositor; . = not tested or not shown.

SMILES | CHRM1 PAM | CHO-K1 Ca antag | CHO-K1 Ca PAM | CHRM1 agonist | CHRM1 antagonist | M1 ag parental
Cc1ccc(S(=O)(=O)N2CCOCC2)cc1NC(=O)CSCc1c(C)noc1C | 6 | -15 | 7 | -2 | -10 | 1
Cn1c2[n+](c3ccc(Cl)cc3c1=O)Cc1ccccc1-2 | -6 | 4 | 5 | -3 | 13 | 16*
Fc1c(CSC(=S)N2CCOCC2)cccc1CSC(=S)N1CCOCC1 | 4 | -3 | 12 | 3 | 1 | 16*
O=C(CCCCCn1c(=S)[nH]c2cc3c(cc2c1=O)OCO3)N1CCN(C2CCCCC2)CC1 | -18 | 5 | -3 | -4 | 37* | 2
CCOc1ncccc1C(=O)NC(C)CCc1ccccc1 (stereo not given) | 5 | -7 | 14 | -5 | -9 | 19*
CCN(CC)S(=O)(=O)c1ccc(O)c(NC(=O)COc2ccc(S(=O)(=O)N3CCOCC3)cc2)c1 | -2 | -10 | 15 | -7 | 9 | 0
Cc1ccc(C(CNS(=O)(=O)c2ccc(Br)cc2)N2CCN(C)CC2)cc1 (stereo not given) | -4 | 3 | 11 | -5 | 13 | 5
c1csc(CCNc2ncnc3sc4c(c23)CCC4)c1 | -18 | 18 | -12 | 2 | 33* | 7
Nc1c(N(CCC2=CCCCC2)C(=O)C2CC2)c(=O)[nH]c(=O)n1Cc1ccccc1 | 5 | 3 | -2 | -2 | -4 | 0
CC1CCCCN1CCNC(=O)c1ccc2c(c1)N(Cc1ccccc1F)C(=O)c1ccccc1S2=O (stereo not given) | -18 | -16 | 27 | -3 | 48* | 4
Cc1ccc(CN2CCN(CCCn3cnc4c(OCc5ccccc5)ncnc43)CC2)cc1 | -26 | -10 | -7 | -8 | 47* | 5
Cc1ccc(-c2cc3nc(NCCc4ccncc4)n(C)c(=O)c3s2)cc1 | 4 | -17 | 17 | -6 | -13 | 0
Cc1ccc(S(=O)(=O)CC(c2ccccc2)N2CCCCC2)cc1 (stereo not given) | -7 | 27* | -16 | -4 | 9 | -1
COC(=O)Cc1ccc(OC(=O)CCS(=O)(=O)c2ccc(C)cc2)cc1 | 5 | -9 | 1 | -5 | -4 | 1
O=C(Nc1ccc2c(c1)OCCO2)c1c(Cl)cccc1Cl | -17 | 9 | -5 | -5 | 32* | 0
O=C(CN1C(=O)S/C(=C/c2cccs2)C1=O)N1CCOCC1 | -11 | 18 | -6 | -3 | 38* | -1
CC(=O)N(C)c1ccc(NC(=O)Nc2ccccc2C)cc1 | -1 | -13 | 10 | -2 | -2 | 1
C#CCN(C)CC/C=C1\c2ccccc2CSc2ccccc21 | -20 | -14 | 7 | -6 | 79* | 0
CSc1ccccc1NC(=S)NCc1ccc(Cl)cc1 | -10 | -3 | 13 | -2 | 26* | 2
COC(=O)CCCn1cc(CN(C)C2CN(Cc3cn(CCCC(=O)OC)nn3)S(=O)(=O)C2)nn1 (stereo not given) | . | -6 | 5 | . | . | 0
O=C(c1nc[nH]c1C(=O)N1CCN(c2ccccc2)CC1)N1CCN(c2ccccc2)CC1 | 5 | -4 | -11 | -1 | -2 | 0
C#Cc1ccc(CN2CCC(C(=O)Nc3ccc(Oc4ccccc4)nc3)CC2)cc1 | -2 | -6 | 15 | 0 | 5 | 9
Cc1cc(C(=O)NCC(=O)OCC(=O)NCCc2ccccc2)ccc1[N+](=O)[O-] | 3 | 53* | -18 | -1 | 6 | -1
Cc1ccc(NC(=O)c2cc(S(=O)(=O)N3CCCCC3)ccc2N2CCOCC2)cc1S(=O)(=O)N(C)C | -8 | -7 | -16 | -7 | 17 | 0
COc1ccc(NS(=O)(=O)c2cccc(C(=O)NCC(c3ccccc3OC)N3CCCC3)c2)cc1 (stereo not given) | -25 | -7 | 8 | -6 | 82* | 2
CN(c1ccc(Cl)cc1)c1cc2c(c3c1ccn3C)C1CCC2C1 (stereo not given) | 11 | -2 | 21 | -4 | -7 | 1
O=C1CN(CC(=O)Nc2ccc(SC(F)F)cc2)CCN1 | -7 | 27* | -16 | -1 | 10 | -1
CN(C)c1ccc(CN2CCC(C(=O)NC(c3ccc(F)cc3)c3ccc4ccccc4n3)CC2)cc1 (stereo not given) | -28 | 3 | 7 | -7 | 54* | 1
NC(Cc1ccc(F)cc1)c1csc(Nc2ccc(C(=O)c3ccccc3)cc2)n1 (stereo not given) | 3 | -4 | 14 | 9 | 2 | 5
